The source of these data is article PMC7862700, “An all-to-all approach to the identification of sequence-specific readers for epigenetic DNA modifications on cytosine”.

Common to all, as to assay: DAPPL (digital affinity profiling via proximity ligation, sequencing); 10 mM Tris-HCl pH 7.5, 50 mM NaCl, 1 mM DTT, 4% glycerol, room temperature, 30 min; GST-TFs on glutathione beads, 16-mer random dsDNA library, 0.1% formaldehyde crosslink after washing; high values mean tight binding
One experiment concerns the target T1, FLI1 (Homo sapiens, UniProt Q01543 1-452).
T1 sequence: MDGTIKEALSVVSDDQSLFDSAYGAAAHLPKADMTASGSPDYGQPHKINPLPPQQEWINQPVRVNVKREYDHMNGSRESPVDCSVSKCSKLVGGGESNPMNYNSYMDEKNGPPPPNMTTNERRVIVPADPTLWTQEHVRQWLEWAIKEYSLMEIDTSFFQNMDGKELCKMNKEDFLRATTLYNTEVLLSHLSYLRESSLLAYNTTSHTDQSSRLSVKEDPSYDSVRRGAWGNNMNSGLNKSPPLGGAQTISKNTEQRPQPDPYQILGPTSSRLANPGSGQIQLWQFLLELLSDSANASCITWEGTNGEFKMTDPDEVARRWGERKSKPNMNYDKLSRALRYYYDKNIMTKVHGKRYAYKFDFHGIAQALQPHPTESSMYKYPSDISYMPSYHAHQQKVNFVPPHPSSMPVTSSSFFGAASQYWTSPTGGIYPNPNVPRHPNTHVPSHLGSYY
The conditions noted are these: protein: recombinant; tags: N-terminal GST; dsDNA, one strand shown. Put shortly: (§1)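 In yeast, human transcription factors were expressed with a GST fusion, then pulled down on glutathione beads and given DNA barcodes. Pooled with a tag-only sample, they were exposed to 200 nmole of a 16-mer random double-stranded DNA library (Tris/NaCl/DTT/glycerol buffer, room temperature, 30 min), washed, crosslinked with 0.1% formaldehyde, proximity-ligated using BsaI/T4 ligase for 1 h at 37 °C, PCR-amplified and read on an Illumina NextSeq500. Each hexamer's frequency of reads for a factor, divided by the matching frequency for the tag-only sample, gives the binding signal.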

The next experiment deals with T2, ELK1 (Homo sapiens, UniProt P19419 1-428).
T2 sequence: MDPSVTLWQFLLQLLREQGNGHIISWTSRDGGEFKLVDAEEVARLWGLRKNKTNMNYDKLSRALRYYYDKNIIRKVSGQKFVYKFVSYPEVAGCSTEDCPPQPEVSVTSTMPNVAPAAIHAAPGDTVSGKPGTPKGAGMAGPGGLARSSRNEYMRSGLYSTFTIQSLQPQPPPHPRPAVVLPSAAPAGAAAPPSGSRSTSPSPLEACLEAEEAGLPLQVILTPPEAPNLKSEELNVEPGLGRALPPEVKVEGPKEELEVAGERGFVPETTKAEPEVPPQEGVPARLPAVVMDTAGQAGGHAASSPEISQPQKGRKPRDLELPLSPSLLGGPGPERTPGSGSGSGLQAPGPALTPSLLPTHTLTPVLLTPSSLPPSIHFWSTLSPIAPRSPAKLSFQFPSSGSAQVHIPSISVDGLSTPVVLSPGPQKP
The conditions noted are these: protein: recombinant; tags: N-terminal GST; dsDNA, one strand shown. Put shortly:
as §1

Another experiment deals with T3, GABPA (Homo sapiens, UniProt Q06546 1-454).
T3 sequence: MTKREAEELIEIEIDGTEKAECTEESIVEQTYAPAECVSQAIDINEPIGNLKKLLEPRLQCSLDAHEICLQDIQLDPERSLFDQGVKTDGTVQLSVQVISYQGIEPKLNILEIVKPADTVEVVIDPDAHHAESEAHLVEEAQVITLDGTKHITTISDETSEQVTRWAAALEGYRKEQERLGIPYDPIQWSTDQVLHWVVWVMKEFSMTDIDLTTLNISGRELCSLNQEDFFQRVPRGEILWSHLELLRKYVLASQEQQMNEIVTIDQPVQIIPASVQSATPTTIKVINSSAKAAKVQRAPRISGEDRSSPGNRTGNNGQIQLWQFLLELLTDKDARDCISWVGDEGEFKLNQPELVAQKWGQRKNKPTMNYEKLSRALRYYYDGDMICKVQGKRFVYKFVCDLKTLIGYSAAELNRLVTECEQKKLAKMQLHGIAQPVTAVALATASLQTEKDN
The note with it: protein: recombinant; tags: N-terminal GST; dsDNA, one strand shown. Summed up:
as §1

In the next experiment the target is T4, ERG (Homo sapiens, UniProt P11308 1-479).
T4 sequence: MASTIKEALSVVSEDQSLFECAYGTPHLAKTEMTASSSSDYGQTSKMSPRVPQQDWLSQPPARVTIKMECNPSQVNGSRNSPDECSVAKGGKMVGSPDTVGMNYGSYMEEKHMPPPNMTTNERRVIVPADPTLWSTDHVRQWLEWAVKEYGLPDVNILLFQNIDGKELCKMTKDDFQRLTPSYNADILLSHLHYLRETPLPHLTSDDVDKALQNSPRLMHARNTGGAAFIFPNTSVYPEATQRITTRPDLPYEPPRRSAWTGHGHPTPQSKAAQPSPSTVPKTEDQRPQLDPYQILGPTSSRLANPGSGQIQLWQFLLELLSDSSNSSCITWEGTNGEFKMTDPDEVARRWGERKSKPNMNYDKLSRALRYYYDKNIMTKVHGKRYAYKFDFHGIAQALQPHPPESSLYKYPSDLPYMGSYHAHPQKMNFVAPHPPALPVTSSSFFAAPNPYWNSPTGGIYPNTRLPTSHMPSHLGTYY
The note with it: protein: recombinant; tags: N-terminal GST; dsDNA, one strand shown. Summed up: as §1

A further experiment deals with ELF1 (Homo sapiens, UniProt P32519 1-619). The conditions noted are these: protein: recombinant; tags: N-terminal GST; dsDNA, one strand shown. Summed up:
as §1

Another experiment deals with T5, EHF (Homo sapiens, UniProt Q9NZC4 1-300).
T5 sequence: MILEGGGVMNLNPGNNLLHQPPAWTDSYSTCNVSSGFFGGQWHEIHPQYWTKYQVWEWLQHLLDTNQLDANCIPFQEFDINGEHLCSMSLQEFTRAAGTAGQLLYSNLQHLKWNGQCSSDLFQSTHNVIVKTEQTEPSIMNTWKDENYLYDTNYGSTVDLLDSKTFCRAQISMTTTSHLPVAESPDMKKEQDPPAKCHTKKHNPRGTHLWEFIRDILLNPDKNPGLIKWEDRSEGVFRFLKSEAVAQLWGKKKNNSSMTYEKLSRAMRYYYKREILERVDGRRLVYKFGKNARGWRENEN
The note with it: protein: recombinant; tags: N-terminal GST; dsDNA, one strand shown. Summed up:
as §1

Another experiment deals with SPI1 (Homo sapiens, UniProt P17947 1-270). The conditions noted are these: protein: recombinant; tags: N-terminal GST; dsDNA, one strand shown. Summed up: as §1
The target of a further experiment is SPIB (Homo sapiens, UniProt Q01892 1-262). The conditions noted are these: protein: recombinant; tags: N-terminal GST; dsDNA, one strand shown. Put shortly:
as §1

The target of another experiment is T6, ELK3 (Homo sapiens, UniProt P41970 1-407).
T6 sequence: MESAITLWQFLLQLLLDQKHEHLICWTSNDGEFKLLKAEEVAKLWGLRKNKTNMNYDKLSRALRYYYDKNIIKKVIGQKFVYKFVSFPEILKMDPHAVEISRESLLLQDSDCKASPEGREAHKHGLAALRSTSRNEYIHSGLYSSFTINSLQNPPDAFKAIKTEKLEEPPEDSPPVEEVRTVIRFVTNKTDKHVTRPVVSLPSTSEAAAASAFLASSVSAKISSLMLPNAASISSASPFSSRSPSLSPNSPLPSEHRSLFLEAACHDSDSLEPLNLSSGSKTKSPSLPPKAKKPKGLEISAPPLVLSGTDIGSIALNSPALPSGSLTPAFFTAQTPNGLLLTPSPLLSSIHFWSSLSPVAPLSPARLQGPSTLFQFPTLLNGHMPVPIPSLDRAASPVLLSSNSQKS
The note with it: protein: recombinant; tags: N-terminal GST; dsDNA, one strand shown. Summed up:
as §1

The next experiment has as its target T7, FEV (Homo sapiens, UniProt Q99581 1-238).
T7 sequence: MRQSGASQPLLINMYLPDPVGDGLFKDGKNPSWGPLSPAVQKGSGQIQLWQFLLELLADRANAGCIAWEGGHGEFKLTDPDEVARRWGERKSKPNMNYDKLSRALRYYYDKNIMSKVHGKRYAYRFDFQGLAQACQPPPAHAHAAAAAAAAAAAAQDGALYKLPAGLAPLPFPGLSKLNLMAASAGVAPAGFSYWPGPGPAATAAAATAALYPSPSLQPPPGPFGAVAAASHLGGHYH
The conditions noted are these: protein: recombinant; tags: N-terminal GST; dsDNA, one strand shown. Put shortly: as §1

The target of another experiment is ETV5 (Homo sapiens, UniProt P41161 1-510). The conditions noted are these: protein: recombinant; tags: N-terminal GST; dsDNA, one strand shown. Put shortly:
as §1

The target in a further experiment is HSF1 (Homo sapiens, UniProt Q00613 1-529). The conditions noted are these: protein: recombinant; tags: N-terminal GST; chain copies: 3; dsDNA, one strand shown. Summed up: as §1
The target in a further experiment is T8, SPIC (Homo sapiens, UniProt Q8N5J4 1-248).
T8 sequence: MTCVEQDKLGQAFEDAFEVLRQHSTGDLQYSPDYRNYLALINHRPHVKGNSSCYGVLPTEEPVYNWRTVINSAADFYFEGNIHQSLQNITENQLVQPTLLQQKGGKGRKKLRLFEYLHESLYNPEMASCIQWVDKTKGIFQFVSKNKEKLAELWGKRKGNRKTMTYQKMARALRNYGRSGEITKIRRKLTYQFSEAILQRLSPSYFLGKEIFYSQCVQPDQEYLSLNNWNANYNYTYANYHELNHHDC
The note with it: protein: recombinant; tags: N-terminal GST; dsDNA, one strand shown. Put shortly: as §1

For another experiment, the target named is ELF4 (Homo sapiens, UniProt Q99607 1-663). The note with it: protein: recombinant; tags: N-terminal GST; dsDNA, one strand shown. Summed up:
as §1

In the next experiment the target is T9, ELK4 (Homo sapiens, UniProt P28324-2 1-405).
T9 sequence: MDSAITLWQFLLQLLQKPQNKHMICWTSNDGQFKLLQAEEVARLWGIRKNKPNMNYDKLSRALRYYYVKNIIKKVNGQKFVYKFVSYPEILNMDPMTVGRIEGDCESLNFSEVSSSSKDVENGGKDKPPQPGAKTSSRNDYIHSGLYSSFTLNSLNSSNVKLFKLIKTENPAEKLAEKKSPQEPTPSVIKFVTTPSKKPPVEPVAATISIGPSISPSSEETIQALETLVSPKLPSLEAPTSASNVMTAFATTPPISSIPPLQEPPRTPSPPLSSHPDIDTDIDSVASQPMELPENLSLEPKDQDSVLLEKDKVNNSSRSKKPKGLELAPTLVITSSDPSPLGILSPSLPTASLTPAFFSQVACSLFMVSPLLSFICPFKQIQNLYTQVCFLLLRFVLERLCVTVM
The conditions noted are these: protein: recombinant; tags: N-terminal GST; dsDNA, one strand shown. Put shortly:
as §1

The target of another experiment is T10, ETV2 (Homo sapiens, UniProt O00321 1-342).
T10 sequence: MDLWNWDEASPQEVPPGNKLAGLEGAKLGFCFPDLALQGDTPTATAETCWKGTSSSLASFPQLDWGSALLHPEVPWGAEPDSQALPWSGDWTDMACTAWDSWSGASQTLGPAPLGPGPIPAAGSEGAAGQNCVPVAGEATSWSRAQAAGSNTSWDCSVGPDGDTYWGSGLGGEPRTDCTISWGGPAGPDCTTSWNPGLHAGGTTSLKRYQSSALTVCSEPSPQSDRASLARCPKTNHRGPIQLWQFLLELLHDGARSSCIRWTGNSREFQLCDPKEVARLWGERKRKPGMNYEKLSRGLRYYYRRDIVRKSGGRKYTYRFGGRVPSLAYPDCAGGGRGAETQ
The conditions noted are these: protein: recombinant; tags: N-terminal GST; dsDNA, one strand shown. Put shortly:
as §1

The target in the next experiment is T11, ELF3 (Homo sapiens, UniProt P78545 1-371).
T11 sequence: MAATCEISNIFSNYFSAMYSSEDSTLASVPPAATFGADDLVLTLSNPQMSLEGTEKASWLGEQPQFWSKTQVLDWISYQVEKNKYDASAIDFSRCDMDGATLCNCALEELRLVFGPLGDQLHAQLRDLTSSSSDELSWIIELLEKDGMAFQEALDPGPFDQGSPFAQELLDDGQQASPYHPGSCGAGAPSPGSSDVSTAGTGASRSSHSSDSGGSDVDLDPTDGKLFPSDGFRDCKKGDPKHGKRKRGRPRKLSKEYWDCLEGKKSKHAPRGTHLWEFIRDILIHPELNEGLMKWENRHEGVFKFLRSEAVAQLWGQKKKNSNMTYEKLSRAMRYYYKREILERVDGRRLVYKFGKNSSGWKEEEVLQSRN
The conditions noted are these: protein: recombinant; tags: N-terminal GST; dsDNA, one strand shown. Put shortly: as §1

In a further experiment the target is CRX (Homo sapiens, UniProt O43186 1-299). The note with it: protein: recombinant; tags: N-terminal GST; dsDNA, one strand shown. Summed up:
as §1

The target of a further experiment is ETV1 (Homo sapiens, UniProt P50549 1-477). The conditions noted are these: protein: recombinant; tags: N-terminal GST; dsDNA, one strand shown. Put shortly:
as §1

ELF4, sequence (Q99607 whole entry): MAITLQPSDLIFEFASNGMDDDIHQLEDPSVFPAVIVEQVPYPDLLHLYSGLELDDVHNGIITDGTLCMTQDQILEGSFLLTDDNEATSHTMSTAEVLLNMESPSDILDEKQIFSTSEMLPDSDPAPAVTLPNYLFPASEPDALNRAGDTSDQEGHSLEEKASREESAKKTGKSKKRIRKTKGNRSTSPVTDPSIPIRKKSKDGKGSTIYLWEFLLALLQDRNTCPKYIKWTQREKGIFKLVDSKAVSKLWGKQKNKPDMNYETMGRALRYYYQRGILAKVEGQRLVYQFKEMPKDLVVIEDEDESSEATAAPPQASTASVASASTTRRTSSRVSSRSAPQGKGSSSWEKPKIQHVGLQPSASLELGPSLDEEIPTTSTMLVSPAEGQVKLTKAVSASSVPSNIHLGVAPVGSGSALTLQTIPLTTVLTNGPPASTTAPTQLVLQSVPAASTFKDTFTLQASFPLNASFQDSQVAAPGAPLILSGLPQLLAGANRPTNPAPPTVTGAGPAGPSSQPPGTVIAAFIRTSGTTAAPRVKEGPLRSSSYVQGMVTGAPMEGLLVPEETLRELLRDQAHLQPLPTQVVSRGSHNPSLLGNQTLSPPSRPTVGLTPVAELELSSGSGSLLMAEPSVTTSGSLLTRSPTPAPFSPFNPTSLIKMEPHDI
CRX, sequence (O43186 whole entry): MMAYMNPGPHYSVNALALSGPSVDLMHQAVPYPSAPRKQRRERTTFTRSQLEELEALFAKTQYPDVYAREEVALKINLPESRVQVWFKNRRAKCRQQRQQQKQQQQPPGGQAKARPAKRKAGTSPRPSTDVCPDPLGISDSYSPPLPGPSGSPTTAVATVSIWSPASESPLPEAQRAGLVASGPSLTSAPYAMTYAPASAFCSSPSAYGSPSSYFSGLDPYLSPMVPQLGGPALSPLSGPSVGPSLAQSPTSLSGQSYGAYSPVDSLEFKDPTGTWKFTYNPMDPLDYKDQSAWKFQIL
HSF1, sequence (Q00613 whole entry): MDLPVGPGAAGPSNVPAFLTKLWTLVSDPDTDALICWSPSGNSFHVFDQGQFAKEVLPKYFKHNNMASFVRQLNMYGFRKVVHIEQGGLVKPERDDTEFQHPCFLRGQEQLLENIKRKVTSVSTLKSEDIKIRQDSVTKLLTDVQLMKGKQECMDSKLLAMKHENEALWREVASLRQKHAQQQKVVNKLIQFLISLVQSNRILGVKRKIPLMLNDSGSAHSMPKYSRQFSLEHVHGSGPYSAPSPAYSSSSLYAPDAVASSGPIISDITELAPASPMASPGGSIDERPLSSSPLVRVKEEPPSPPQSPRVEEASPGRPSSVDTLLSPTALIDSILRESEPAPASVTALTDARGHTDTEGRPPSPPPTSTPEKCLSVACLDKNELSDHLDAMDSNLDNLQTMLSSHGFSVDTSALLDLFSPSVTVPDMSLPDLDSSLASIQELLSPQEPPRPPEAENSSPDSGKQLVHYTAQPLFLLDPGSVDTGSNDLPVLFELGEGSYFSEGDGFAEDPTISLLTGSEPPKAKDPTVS
ETV5, sequence (P41161 whole entry): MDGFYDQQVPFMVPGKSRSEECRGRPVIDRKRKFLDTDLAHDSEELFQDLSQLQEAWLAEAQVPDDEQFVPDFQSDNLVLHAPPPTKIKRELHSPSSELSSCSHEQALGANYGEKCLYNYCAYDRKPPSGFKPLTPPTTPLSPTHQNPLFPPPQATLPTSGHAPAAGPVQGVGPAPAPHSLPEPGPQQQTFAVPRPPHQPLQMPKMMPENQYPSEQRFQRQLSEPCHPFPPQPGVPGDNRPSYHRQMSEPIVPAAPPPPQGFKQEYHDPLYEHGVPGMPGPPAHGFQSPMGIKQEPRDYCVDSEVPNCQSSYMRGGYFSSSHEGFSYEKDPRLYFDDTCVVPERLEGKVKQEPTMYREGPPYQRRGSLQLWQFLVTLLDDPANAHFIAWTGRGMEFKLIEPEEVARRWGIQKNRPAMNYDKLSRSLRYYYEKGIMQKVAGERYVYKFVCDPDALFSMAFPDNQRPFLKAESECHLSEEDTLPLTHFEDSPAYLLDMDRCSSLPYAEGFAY
SPIB, sequence (Q01892 whole entry): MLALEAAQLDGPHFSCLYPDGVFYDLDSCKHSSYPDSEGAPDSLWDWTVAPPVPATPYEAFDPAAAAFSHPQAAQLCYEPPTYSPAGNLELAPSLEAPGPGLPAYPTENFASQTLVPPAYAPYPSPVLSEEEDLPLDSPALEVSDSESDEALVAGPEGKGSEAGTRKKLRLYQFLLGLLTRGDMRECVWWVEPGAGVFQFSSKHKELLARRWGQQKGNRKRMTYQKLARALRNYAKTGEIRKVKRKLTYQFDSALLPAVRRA
ETV1, sequence (P50549 whole entry): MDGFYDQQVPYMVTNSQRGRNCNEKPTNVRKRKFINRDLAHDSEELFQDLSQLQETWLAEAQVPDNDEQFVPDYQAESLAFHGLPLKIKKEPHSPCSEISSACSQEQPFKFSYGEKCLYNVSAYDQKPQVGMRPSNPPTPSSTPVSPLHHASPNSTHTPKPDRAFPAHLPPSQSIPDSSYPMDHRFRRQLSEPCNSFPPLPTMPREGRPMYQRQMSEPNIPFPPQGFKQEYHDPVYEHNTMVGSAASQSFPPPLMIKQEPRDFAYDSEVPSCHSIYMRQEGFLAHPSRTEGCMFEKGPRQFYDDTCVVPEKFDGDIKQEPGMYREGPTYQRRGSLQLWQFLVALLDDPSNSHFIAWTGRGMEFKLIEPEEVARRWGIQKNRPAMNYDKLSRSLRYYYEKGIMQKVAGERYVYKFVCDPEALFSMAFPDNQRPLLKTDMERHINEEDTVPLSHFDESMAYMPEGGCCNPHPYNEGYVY
ELF1, sequence (P32519 whole entry): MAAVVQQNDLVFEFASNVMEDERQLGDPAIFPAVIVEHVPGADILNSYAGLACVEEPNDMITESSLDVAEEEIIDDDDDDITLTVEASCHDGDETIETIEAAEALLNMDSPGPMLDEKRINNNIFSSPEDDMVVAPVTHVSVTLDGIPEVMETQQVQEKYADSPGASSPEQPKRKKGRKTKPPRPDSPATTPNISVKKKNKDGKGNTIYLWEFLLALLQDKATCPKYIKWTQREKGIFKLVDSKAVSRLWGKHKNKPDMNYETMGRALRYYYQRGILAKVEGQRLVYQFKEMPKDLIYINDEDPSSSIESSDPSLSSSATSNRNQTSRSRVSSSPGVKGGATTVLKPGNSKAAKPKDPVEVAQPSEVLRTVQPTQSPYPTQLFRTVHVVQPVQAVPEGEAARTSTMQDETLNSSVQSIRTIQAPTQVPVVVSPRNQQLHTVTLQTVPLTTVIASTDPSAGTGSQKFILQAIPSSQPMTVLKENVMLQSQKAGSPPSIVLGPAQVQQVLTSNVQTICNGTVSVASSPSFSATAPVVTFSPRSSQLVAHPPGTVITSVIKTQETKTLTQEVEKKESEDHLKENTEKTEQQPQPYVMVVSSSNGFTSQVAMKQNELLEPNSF

With CGAAGC, the binding signal with FLI1 was 1.39 fold enrichment (6-mer frequency, TF over GST control); with ELK1, 1.36 fold enrichment (6-mer frequency, TF over GST control); in the experiment with GABPA, 1.36 fold enrichment (6-mer frequency, TF over GST control); with ERG, 1.23 fold enrichment (6-mer frequency, TF over GST control); with ELF1, 1.34 fold enrichment (6-mer frequency, TF over GST control); in the experiment with EHF, 1.26 fold enrichment (6-mer frequency, TF over GST control). Also, the binding signal with SPI1 is 1.2 fold enrichment (6-mer frequency, TF over GST control); in the experiment with SPIB it was 1.22 fold enrichment (6-mer frequency, TF over GST control); with ELK3, 1.49 fold enrichment (6-mer frequency, TF over GST control); with FEV, 1.23 fold enrichment (6-mer frequency, TF over GST control); with ETV5 it was 1.31 fold enrichment (6-mer frequency, TF over GST control); with HSF1, 1.64 fold enrichment (6-mer frequency, TF over GST control). Also, the binding signal with SPIC is 1.46 fold enrichment (6-mer frequency, TF over GST control); with ELF4 it was 1.44 fold enrichment (6-mer frequency, TF over GST control); with ELK4, 1.48 fold enrichment (6-mer frequency, TF over GST control); with ETV2 it was 1.3 fold enrichment (6-mer frequency, TF over GST control); with ELF3, 1.23 fold enrichment (6-mer frequency, TF over GST control); with CRX it was 1.19 fold enrichment (6-mer frequency, TF over GST control). Moreover, the binding signal with ETV1 was 1.29 fold enrichment (6-mer frequency, TF over GST control).
